Bioassay records deposited in PubChem by National Center for Advancing Translational Sciences (NCATS).
Abeta yeast res: compounds reversing amyloid beta toxicity in yeast; Potency, µM (highest dose often 46.1 µM), usual class: activators; yeast expressing A-beta42, growth rescue, OD600, 48 h; response scale: 0% DMSO, 100% iron-clioquinol control; 0.063% of 410,000 active; note: nearly all actives have a fitted effect of over 55% in size
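Yeast growth medium received pinned compounds, then yeast cells expressing toxic A-beta were added; plates incubated at 30 C for 48 hr. Growth read as absorbance at 600 nm, normalized to DMSO and equimolar FeCl3 plus clioquinol controls.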
uPA generation: inhibitors of cell surface uPA generation; cell surface uPA generation assay, qHTS; Potency, µM (titrated, usually from 38.3 µM), for the others: at the top dose activity change, negative = inhibition, actives largely listed as inhibitors; 0.31% of 330,000 active; AID 540303; active = well fitted inhibition curve with a large enough effect; inconclusive = small, poorly fitted or top-dose-only effect; inactive = no such curve, though single readings can be large or run the other way; tested in mouse RAW 264.7 cells; note: % is set by controls: 0 for no effect and ±100 for the full control effect; nearly all actives have a fitted effect of over 55% in size
Chronic BCR inh: inhibitors of chronic active B-cell receptor signaling; ABC-DLBCL IkBa-CBG/CBR reporter, luminescence ratio, 4 h; AID 493014; 0.05% of 340,000 active; Potency, µM (top dose mostly 46.1 µM), for the others: at the top dose activity change, negative = inhibition, hits mostly inhibitors; active = well fitted inhibition curve with a large enough effect in the signal ratio, with a control signal flat, not every such curve was filed as active; inconclusive = small, poorly fitted or top-dose-only effect, or effect the other way, or a change in a side signal; the % refers to the signal ratio;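 note: plate controls were basal doxycycline-induced cells for no effect and cells given 10 µM MG132 for full effect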
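Doxycycline induced both beetle luciferases in TMD8 lymphoma cells; IKK-driven degradation limits the IkappaBalpha-fused green signal, while red luminescence normalises for cell number and nonspecific effects. Compounds tested up to 46 uM, 4 hrs.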
FUS suppressor: suppressors of FUS proteinopathy in yeast; S. cerevisiae FUS-expressing, growth rescue, OD600, 24 h; Potency, µM (top dose mostly 76.6 µM), actives largely listed as activators; 0.24% of 390,000 active; AID 1347120;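 note: plate controls were DMSO vehicle for no effect and reference control for full effect; nearly all actives have a fitted effect of over 55% in size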
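Compound concentration series was pinned onto galactose-induced FUS-expressing yeast seeded at OD 0.005. Plates sat 24hr at 30C; absorbance at 600 nm gave growth. DMSO served as background control.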
aSyn rescue: alpha-synuclein toxicity inhibition in yeast; Yeast expressing alpha-synuclein, growth rescue, BacTiter-Glo, 24 h; Potency, µM (doses to about 46.1 µM), for the others: at the top dose growth rescue (activation), actives largely listed as activators; 0.14% of 370,000 active; note: % of control where 0% means no effect; nearly all actives have a fitted effect of over 65% in size
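Readout is rescue of growth in alpha-synuclein-expressing yeast, so inhibitors of toxicity appear as activators. Growth after 24 hr at 30 deg C in galactose medium is quantified by luminescence.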
TDP-43 yeast inh: rescues yeast growth from TDP-43 toxicity. TDP-43 expressing yeast growth rescue, BacTiter-Glo, 24 h. Potency, µM (titrated, usually from 46.1 µM), for the others: at the top dose growth rescue (activation), usual class: activators. 1.8% of 410,000 active; note: % of control where 0% means no effect; nearly all actives have a fitted effect of over 50% in size
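Growth rescue of TDP-43-toxic yeast measured as ATP luminescence (BacTiter-Glo). Cells grown to mid-log in raffinose, induced in galactose at OD600=0.02, exposed to compound 24 hr at 30 deg C.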
* hit, by the source's call; [ ] = remark or other dose. Shown are actives, neighbours in structure and some others; about 2.3% of the full set was active somewhere. Unless noted, calls come from the whole dose curve; as a rule, active = well fitted curve in the direction sought with a large enough effect; inconclusive = small, poorly fitted or top-dose-only effect, or another doubt; inactive = no such curve, though single readings can be large; an effect the other way counts as inactive or inconclusive. Potency is the fitted concentration of half-maximal effect.

How did O=C(c1ccc(-c2cc(Cl)ccc2Cl)o1)N1CCOCC1 do in these assays?
Abeta yeast res: inactive; uPA generation: -1%; Chronic BCR inh: 5%; FUS suppressor: inactive; aSyn rescue: -4%; TDP-43 yeast inh: inconclusive

How did Cc1nonc1OC(C)CNc1ccc([N+](=O)[O-])cc1 (stereo unspecified) do in these assays?
Abeta yeast res: inactive; uPA generation: -3%; Chronic BCR inh: 4%; FUS suppressor: inactive; aSyn rescue: -5%; TDP-43 yeast inh: 20µM*

What do the screens show for `O=C(O)CCCC(=O)Nc1nc(-c2ccccc2)cs1`?
Abeta yeast res: inactive; uPA generation: -5%; Chronic BCR inh: inconclusive; FUS suppressor: inactive; aSyn rescue: -8%; TDP-43 yeast inh: 7%

Results for Cc1ccc(C)c(NC(=O)CSc2nccn2-c2cccc(C)c2C)c1 ?
Abeta yeast res: inactive; FUS suppressor: inactive; TDP-43 yeast inh: inconclusive

Results for O=c1c2ccccc2nc(/C=C/c2cccc3ccccc23)n1-c1ccc(F)cc1F ?
Abeta yeast res: inactive; Chronic BCR inh: 6%; FUS suppressor: 32µM*; TDP-43 yeast inh: 9%

What do the screens show for `COc1ccc(COc2cc(-c3cccc(OC)c3)nc3ccc(N)cc23)cc1`?
Abeta yeast res: inactive; uPA generation: 1.1µM*; Chronic BCR inh: inconclusive; FUS suppressor: inconclusive; aSyn rescue: 1%; TDP-43 yeast inh: 0%

What do the screens show for `CCOCCOC(=O)c1[nH]c2c(c1C)C(=O)CC(c1cccs1)C2` (stereo unspecified)?
Abeta yeast res: inactive; uPA generation: -6%; Chronic BCR inh: inconclusive; FUS suppressor: inactive; aSyn rescue: 2%; TDP-43 yeast inh: 24%

How did Cc1ccc(Nc2cc(C(=O)NCc3cccs3)c3ccccc3n2)c(C)c1 do in these assays?
Abeta yeast res: inactive; FUS suppressor: inactive; TDP-43 yeast inh: 15%

Results for Cc1ccccc1C(=O)Nc1cccc(NC(=O)c2ccccc2[N+](=O)[O-])c1 ?
Abeta yeast res: inactive; uPA generation: 4.5µM*; Chronic BCR inh: -14%; FUS suppressor: inactive; aSyn rescue: 6%; TDP-43 yeast inh: 14%

What do the screens show for `O=C(CSc1nncc2ccccc12)N1CCOCC1`?
Abeta yeast res: inactive; uPA generation: -6%; Chronic BCR inh: inconclusive; FUS suppressor: inactive; aSyn rescue: 4%; TDP-43 yeast inh: -16%

Results for CCN(C(=O)[C@@H]1CCCN1C(=O)c1cccs1)c1nc2cc(Cl)ccc2s1 ?
Abeta yeast res: inactive; uPA generation: -1%; Chronic BCR inh: 0%; FUS suppressor: inactive; aSyn rescue: 3%; TDP-43 yeast inh: 13µM*

What do the screens show for `CCCN1CNc2c(c(=O)[nH]c(=S)n2-c2ccc(Cl)cc2)C1`?
Abeta yeast res: inactive; uPA generation: -4%; Chronic BCR inh: 27%; FUS suppressor: inactive; aSyn rescue: -4%; TDP-43 yeast inh: 15%

What do the screens show for `O=C(/C=C/c1ccccc1)Nc1cccc(C(=O)NC2CC2)c1`?
Abeta yeast res: inactive; uPA generation: 13µM*; FUS suppressor: inactive; aSyn rescue: -2%; TDP-43 yeast inh: 18%

Results for Cc1cc2n(n1)C(c1c[nH]c3ccccc13)Nc1ccccc1-2 (stereo unspecified) ?
Abeta yeast res: inactive; uPA generation: 8%; Chronic BCR inh: 7%; aSyn rescue: -33%; TDP-43 yeast inh: 7.9µM*

What do the screens show for `Cc1ccc2nc(SCC(=O)Nc3cccnc3Cl)[nH]c2c1`?
Abeta yeast res: inactive; uPA generation: 3%; Chronic BCR inh: 1%; aSyn rescue: 0%; TDP-43 yeast inh: -23%

What do the screens show for `O=C(CSCc1cccc(Br)c1)N/N=C/c1ccc2c(c1)OCO2`?
Abeta yeast res: inconclusive; uPA generation: 0%; Chronic BCR inh: inconclusive; FUS suppressor: inactive; aSyn rescue: 2%; TDP-43 yeast inh: inconclusive
